Results published in PubChem BioAssay.
The source made the active and inactive calls.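 How the source made its calls, unless noted: active means luciferase signal above three times the same-plate solvent-only control wells; inactive means the rest.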

Columns and labels:
[1] = target: 6-phosphogluconate dehydrogenase, decarboxylating (Homo sapiens) (UniProt P52209); test: inhibition of human phosphogluconate dehydrogenase – biochemical, recombinant enzyme, NADPH absorbance, primary screen (AID 1159550;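 active means at least 20% inhibition of 6-phosphogluconate dehydrogenase activity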); conditions: recombinant 6PGD, NADPH absorbance 341 nm; at 10 µM; stronger effect = higher value
[2] = EMT-state selective cytotoxicity in co-culture – imaging, PC-3E GFP, TEM4-18 mCherry, primary screen (AID 1345086;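 active means compounds killing one labelled cell type while sparing the other, by normalised counts and ratio limits, not self-fluorescent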;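 on all read-outs here: cells exposed to compound for 72 h before imaging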;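 on red/green cell ratio (normalised): normalised mesenchymal count divided by normalised epithelial count so high means epithelial killing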); conditions: PC-3E GFP / TEM4-18 mCherry co-culture, imaging cell counts, at 1 µM; for red/green cell ratio (normalised): actives lie on both sides, counts scaled to control wells, 1 = unselective
[3] = target: Mitogen-activated protein kinase 7 (Homo sapiens) (UniProt Q13164); test: Gal4-ERK5 driven luciferase induction – cell-based, HTS, primary screen (AID 1508626); conditions: HeLa Gal4-ERK5 transactivation, 18 h, at 5 µM, stronger effect = higher value;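 further: luciferase driven by Gal4-ERK5 fusion binding five Gal4 sites before minimal TATA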
[4] = measured here: epithelial PC-3E GFP cell survival
[5] = measured here: mesenchymal TEM4-18 mCherry cell survival

Chain of Mitogen-activated protein kinase 7 (Homo sapiens) (Q13164 whole entry, looked up, the tested form may be a part): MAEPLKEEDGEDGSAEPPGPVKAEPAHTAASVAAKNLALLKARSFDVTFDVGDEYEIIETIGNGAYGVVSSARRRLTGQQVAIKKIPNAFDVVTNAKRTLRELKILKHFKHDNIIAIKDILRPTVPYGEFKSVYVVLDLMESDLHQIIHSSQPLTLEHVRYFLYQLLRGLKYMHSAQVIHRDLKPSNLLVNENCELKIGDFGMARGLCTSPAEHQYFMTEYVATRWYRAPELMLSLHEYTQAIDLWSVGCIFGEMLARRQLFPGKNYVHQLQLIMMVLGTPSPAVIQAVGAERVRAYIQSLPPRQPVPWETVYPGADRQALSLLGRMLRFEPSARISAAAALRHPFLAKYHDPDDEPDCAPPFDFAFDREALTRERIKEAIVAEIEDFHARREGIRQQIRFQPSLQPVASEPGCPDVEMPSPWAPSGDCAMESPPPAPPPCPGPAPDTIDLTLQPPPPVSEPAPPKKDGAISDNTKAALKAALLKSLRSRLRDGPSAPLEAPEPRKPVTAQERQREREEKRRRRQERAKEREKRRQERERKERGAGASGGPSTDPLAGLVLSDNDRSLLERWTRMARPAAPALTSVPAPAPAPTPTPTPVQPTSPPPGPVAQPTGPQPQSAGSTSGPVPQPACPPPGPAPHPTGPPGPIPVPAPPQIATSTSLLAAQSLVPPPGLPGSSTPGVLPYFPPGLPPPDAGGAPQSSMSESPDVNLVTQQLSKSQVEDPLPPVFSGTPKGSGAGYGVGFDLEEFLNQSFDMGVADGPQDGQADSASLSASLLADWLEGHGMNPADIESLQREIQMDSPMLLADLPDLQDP
Chain of 6-phosphogluconate dehydrogenase, decarboxylating (Homo sapiens) (P52209 whole entry, looked up): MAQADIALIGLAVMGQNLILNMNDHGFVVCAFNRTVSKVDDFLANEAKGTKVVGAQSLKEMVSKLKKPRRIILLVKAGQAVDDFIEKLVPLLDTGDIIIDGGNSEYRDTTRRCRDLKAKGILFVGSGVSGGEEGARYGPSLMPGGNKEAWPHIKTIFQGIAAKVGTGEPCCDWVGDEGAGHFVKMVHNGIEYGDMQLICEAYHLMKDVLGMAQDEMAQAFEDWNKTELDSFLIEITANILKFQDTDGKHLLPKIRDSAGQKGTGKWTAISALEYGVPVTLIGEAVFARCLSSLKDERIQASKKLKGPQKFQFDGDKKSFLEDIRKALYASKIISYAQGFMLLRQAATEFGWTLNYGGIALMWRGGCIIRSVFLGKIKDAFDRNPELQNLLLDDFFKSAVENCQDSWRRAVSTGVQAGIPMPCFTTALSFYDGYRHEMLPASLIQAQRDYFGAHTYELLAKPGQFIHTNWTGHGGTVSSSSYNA

## C=CC(C1=CC(=O)C(OC)=CC1=O)c1ccc(O)cc1 (stereo not given)
[1]
  inhibition: 1.39% (inactive)
[2]
  red/green cell ratio (normalised): 0.91 (inactive)
[2]; [4]
  normalised cell number: 1.05
[2]; [5]
  normalised cell number: 0.95
[3]
  luciferase signal: 136 AU (inactive)

## Cc1cc(O)c(C=O)c(O)c1C(=O)O
[1]
  inhibition: 15% (inactive)
[2]
  red/green cell ratio (normalised): 0.84 (inactive)
[2]; [4]
  normalised cell number: 1.14
[2]; [5]
  normalised cell number: 0.95
[3]
  luciferase signal: 120 AU (inactive)

## O=c1c(O)c(-c2ccccc2)oc2ccccc12
[1]
  inhibition: 1.99% (inactive)
[2]
  red/green cell ratio (normalised): 0.97 (inactive)
[2]; [4]
  normalised cell number: 1.03
[2]; [5]
  normalised cell number: 1
[3]
  luciferase signal: 24 AU (inactive)

## Oc1cc(O)c2c(c1)O[C@H](c1cc(O)c(O)c(O)c1)[C@H](O)C2
[1]
  inhibition: -13.7% (inactive)
[2]
  red/green cell ratio (normalised): 1.12 (inactive)
[2]; [4]
  normalised cell number: 0.76
[2]; [5]
  normalised cell number: 0.85
[3]
  luciferase signal: 172 AU (inactive)

## COc1ccc2c(c1)OC[C@@H](Cc1ccc(OC)c(OC)c1)[C@H]2O
[1]
  inhibition: 15.8% (inactive)
[2]
  red/green cell ratio (normalised): 1.09 (inactive)
[2]; [4]
  normalised cell number: 0.98
[2]; [5]
  normalised cell number: 1.07
[3]
  luciferase signal: 76 AU (inactive)

## CCCCCc1c2c(cc(O)c1C(=O)O)OC(=O)c1c(cc(OC)cc1C(=O)CCCC)O2
[1]
  inhibition: 4.81% (inactive)
[2]
  red/green cell ratio (normalised): 0.98 (inactive)
[2]; [4]
  normalised cell number: 1.07
[2]; [5]
  normalised cell number: 1.05
[3]
  luciferase signal: 48 AU (inactive)

## CC(=O)O[C@H]1CCC2(C)C3=C(CCC2C1(C)C)[C@]1(C)CCC(C(C)CCC=C(C)C)[C@@]1(C)CC3 (stereo not given in full)
[1]
  inhibition: 12.8% (inactive)
[2]
  red/green cell ratio (normalised): 0.97 (inactive)
[2]; [4]
  normalised cell number: 0.86
[2]; [5]
  normalised cell number: 0.83
[3]
  luciferase signal: 52 AU (inactive)

## O=c1c(O)c(-c2ccccc2)oc2cc(O)ccc12
[1]
  inhibition: -10.2% (inactive)
[2]
  red/green cell ratio (normalised): 0.89 (inactive)
[2]; [4]
  normalised cell number: 0.98
[2]; [5]
  normalised cell number: 0.88
[3]
  luciferase signal: 264 AU (inactive)

## COc1cc(C)c2c(c1C=O)Oc1c(c(C)c(O)c3c1C(O)OC3=O)OC2=O (stereo not given)
[1]
  inhibition: -0.395% (inactive)
[2]
  red/green cell ratio (normalised): 0.74 (inactive)
[2]; [4]
  normalised cell number: 0.95
[2]; [5]
  normalised cell number: 0.7
[3]
  luciferase signal: 44 AU (inactive)

## COc1ccc2c(c1)OCC(Cc1ccc(OC)c(O)c1)C2=O (stereo not given)
[1]
  inhibition: 13.3% (inactive)
[2]
  red/green cell ratio (normalised): 0.88 (inactive)
[2]; [4]
  normalised cell number: 0.74
[2]; [5]
  normalised cell number: 0.65
[3]
  luciferase signal: 52 AU (inactive)

## CCOC(=O)c1c(C)cc(O)cc1O
[1]
  inhibition: 0.669% (inactive)
[2]
  red/green cell ratio (normalised): 0.99 (inactive)
[2]; [4]
  normalised cell number: 0.99
[2]; [5]
  normalised cell number: 0.99
[3]
  luciferase signal: 72 AU (inactive)

## NCCC(=O)N[C@@H](Cc1cnc[nH]1)C(=O)O
[1]
  inhibition: -1.18% (inactive)
[2]
  red/green cell ratio (normalised): 1.1 (inactive)
[2]; [4]
  normalised cell number: 0.93
[2]; [5]
  normalised cell number: 1.03
[3]
  luciferase signal: 100 AU (inactive)

## COc1cc2c(cc1OC)C1(O)C(=O)c3ccc(O)c(C(=O)O)c3OC1CO2 (stereo not given)
[1]
  inhibition: 11.5% (inactive)
[2]
  red/green cell ratio (normalised): 1 (inactive)
[2]; [4]
  normalised cell number: 1.11
[2]; [5]
  normalised cell number: 1.11
[3]
  luciferase signal: 16 AU (inactive)

## CC1=CC(=O)C(C(C)C)=CC1=O
[1]
  inhibition: -9.74% (inactive)
[2]
  red/green cell ratio (normalised): 0.97 (inactive)
[2]; [4]
  normalised cell number: 0.99
[2]; [5]
  normalised cell number: 0.96
[3]
  luciferase signal: 24 AU (inactive)

## COc1cc(O)cc(OC)c1OC
[1]
  inhibition: -0.756% (inactive)
[2]
  red/green cell ratio (normalised): 1.04 (inactive)
[2]; [4]
  normalised cell number: 1.01
[2]; [5]
  normalised cell number: 1.04
[3]
  luciferase signal: 20 AU (inactive)

## CC(=O)O[C@H]1C[C@@H](OC(C)=O)C(C)(C)C2C[C@@H](OC(C)=O)[C@@]3(C)C4=CC(=O)O[C@@H](c5ccoc5)[C@]4(C)CCC3[C@]21C (stereo not given in full)
[1]
  inhibition: 0.0743% (inactive)
[2]
  red/green cell ratio (normalised): 1.01 (inactive)
[2]; [4]
  normalised cell number: 1
[2]; [5]
  normalised cell number: 1.01
[3]
  luciferase signal: 16 AU (inactive)

## O=C(/C=C/c1ccccc1)c1ccc(O)cc1
[1]
  inhibition: 1.18% (inactive)
[2]
  red/green cell ratio (normalised): 1.04 (inactive)
[2]; [4]
  normalised cell number: 0.75
[2]; [5]
  normalised cell number: 0.79
[3]
  luciferase signal: 28 AU (inactive)

## CC1(C)CC23C(=O)CCC(O)C2(C)CCC13 (stereo not given)
[1]
  inhibition: -0.3% (inactive)
[2]
  red/green cell ratio (normalised): 1 (inactive)
[2]; [4]
  normalised cell number: 1.11
[2]; [5]
  normalised cell number: 1.11
[3]
  luciferase signal: 72 AU (inactive)
